According to PubChem BioAssay AID1159580 (chemical genetic matrix, 2015):
“And” between values parts separate entries of the source, which are not always exact repeats. Identical values can stand only once. Out of some 5,500 compounds screened, about 2,000 (36%) were called active. Not shown: some 18% with an inconclusive outcome. Cut-off read from the data, not from the text of the source: active = normalized growth mostly below about 0.91 (no sharp cut-off); inconclusive = no clear call, values can overlap the other calls; inactive = mostly above about 0.92. This is one part of the list.

Test: chemical genetic growth profiling, strain panel (AID 1159580);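 note: tested at 20 µM; growth read once vehicle control cultures reached saturation at 30 °C; 1 = growth at the plate median or of vehicle wells; lower values mean less growth of the strain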
Conditions: S. cerevisiae deletion strains, growth OD

Measured: normalized growth

COc1cc2c(cc1OC)C1(O)C(=O)c3ccc(O)c(C(=O)O)c3OC1CO2 (configuration not stated)
inactive: locus YAL021C, strain ccr4, stronger effect = lower value 1 | locus YAL026C, strain drs2, stronger effect = lower value 0.988 | locus YAL030W, strain snc1, stronger effect = lower value 1 | locus YBL061C, strain skt5, stronger effect = lower value 0.995 | locus YBR009C, strain hhf1, stronger effect = lower value 0.998 | locus YBR021W, strain FUR4, stronger effect = lower value 1.06 | locus YBR023C, strain chs3, stronger effect = lower value 1.01 | locus YBR171W, strain sec66, stronger effect = lower value 0.996 | locus YBR229C, strain ROT2, stronger effect = lower value 1.01 | locus YBR231C, strain swc5, stronger effect = lower value 1.01 | locus YBR279W, strain paf1, stronger effect = lower value 0.985 | locus YCL011C, strain gbp2, stronger effect = lower value 0.991 | locus YCL016C, strain dcc1, stronger effect = lower value 0.98 | locus YCL029C, strain bik1, stronger effect = lower value 0.985 | locus YCL069W, strain vba3, stronger effect = lower value 1 | locus YCR088W, strain abp1, stronger effect = lower value 0.996 | locus YDL005C, strain med2, stronger effect = lower value 1.01 | locus YDL035C, strain GPR1, stronger effect = lower value 1.05 | locus YDL040C, strain nat1, stronger effect = lower value 0.998 | locus YDL074C, strain BRE1, stronger effect = lower value 1.05 | locus YDL101C, strain DUN1, stronger effect = lower value 0.991 | locus YDL185W, strain tfp1, stronger effect = lower value 0.954 | locus YDL192W, strain arf1, stronger effect = lower value 1.02 | locus YDR001C, strain nth1, stronger effect = lower value 0.987 | locus YDR069C, strain doa4, stronger effect = lower value 0.991 | locus YDR101C, strain arx1, stronger effect = lower value 1.05 | locus YDR137W, strain rgp1, stronger effect = lower value 0.973 | locus YDR159W, strain sac3, stronger effect = lower value 1 | locus YDR162C, strain NBP2, stronger effect = lower value 0.993 | locus YDR195W, strain ref2 0.955 | locus YDR297W, strain sur2, stronger effect = lower value 1 | locus YDR318W, strain mcm21, stronger effect = lower value 0.986 | locus YDR334W, strain swr1, stronger effect = lower value 0.978 | locus YDR335W, strain msn5, stronger effect = lower value 1.01 | locus YDR388W, stronger effect = lower value 0.977 | locus YDR392W, strain spt3, stronger effect = lower value 0.974 | locus YDR502C, strain sam2, stronger effect = lower value 0.983 | locus YEL003W, strain gim4, stronger effect = lower value 0.998 | locus YEL037C, strain rad23, stronger effect = lower value 0.987 | locus YEL061C, strain CIN8 (second series), stronger effect = lower value 0.989 | locus YEL061C, strain CIN8, stronger effect = lower value 0.998 | locus YER015W, strain faa2, stronger effect = lower value 0.989 | locus YER016W, strain bim1, stronger effect = lower value 0.991 | locus YER110C, stronger effect = lower value 0.979 | locus YER111C, strain swi4, stronger effect = lower value 0.98 | locus YER155C, strain BEM2 (second series), stronger effect = lower value 0.994 | locus YER155C, strain BEM2, stronger effect = lower value 0.99 | locus YER167W, strain BCK2, stronger effect = lower value 1.04 | locus YFR010W, strain ubp6, stronger effect = lower value 1 | locus YGL078C, strain dbp3, stronger effect = lower value 0.981 | locus YGL086W, strain mad1, stronger effect = lower value 1.02 | locus YGL167C, strain pmr1, stronger effect = lower value 0.998 | locus YGL173C, strain kem1, stronger effect = lower value 0.994 | locus YGL227W, strain vid30, stronger effect = lower value 0.991 | locus YGL240W, strain doc1, stronger effect = lower value 1.01 | locus YGL248W, strain PDE1, stronger effect = lower value 1.02 | locus YGL253W, strain hxk2, stronger effect = lower value 0.999 | locus YGR078C, strain PAC10, stronger effect = lower value 0.991 | locus YGR135W, strain pre9, stronger effect = lower value 0.98 | locus YGR252W, strain gcn5, stronger effect = lower value 1.09 | locus YHR013C, strain ard1, stronger effect = lower value 0.972 | locus YHR027C, strain rpn1, stronger effect = lower value 0.991 | locus YHR030C, strain SLT2, stronger effect = lower value 0.99 | locus YHR079C, strain IRE1 (second series), stronger effect = lower value 0.99 | locus YHR079C, strain IRE1, stronger effect = lower value 0.983 | locus YHR094C, strain hxt1, stronger effect = lower value 0.982 | locus YHR129C, strain ARP1, stronger effect = lower value 1 | locus YHR142W, strain chs7, stronger effect = lower value 0.98 | locus YHR200W, strain rpn10, stronger effect = lower value 0.995 | locus YIL066C, strain RNR3, stronger effect = lower value 1.02 | locus YIL073C, strain SPO22, stronger effect = lower value 0.932 | locus YIL125W, strain kgd1, stronger effect = lower value 0.985 | locus YIR030C, strain dcg1, stronger effect = lower value 0.997 | locus YJL092W, strain hpr5, stronger effect = lower value 1.02 | locus YJL095W, strain BCK1 (second series), stronger effect = lower value 0.989 | locus YJL095W, strain BCK1, stronger effect = lower value 0.99 and 0.98 | locus YJL115W, strain asf1, stronger effect = lower value 0.986 | locus YJL129C, strain trk1, stronger effect = lower value 0.972 | locus YJL134W, strain LCB3, stronger effect = lower value 0.986 | locus YJL154C, strain vps35, stronger effect = lower value 0.995 | locus YJL164C, strain tpk1, stronger effect = lower value 0.998 | locus YJL166W, strain qcr8, stronger effect = lower value 0.997 | locus YJL168C, strain set2, stronger effect = lower value 0.989 | locus YJL187C, strain SWE1 (second series), stronger effect = lower value 0.989 | locus YJL187C, strain SWE1, stronger effect = lower value 0.999 | locus YJR043C, strain POL32, stronger effect = lower value 1.08 | locus YJR066W, strain TOR1, stronger effect = lower value 0.9
